# Anthrax LF inh2 = inhibitors of Bacillus anthracis lethal factor protease; P15917; multiplex microsphere protease cleavage assay, LF; inhibition, % at 10 µM; 0.12% of 360,000 active; also: plate controls were buffer without enzyme for full effect and enzyme alone for no effect
# Bead autofluor = compound fluorescence in toxin protease inhibitor counterscreen; 3.1% of 360,000 active; fluorescence intensity (concentration not given with the values); compound autofluorescence counterscreen, microsphere flow cytometry; active compounds read high; in the data active = fluorescence intensity above about 16000; inconclusive = no clear call, values can overlap the other calls
# BoNT F protease = blocks Botulinum neurotoxin F light chain protease; 0.22% of 360,000 active; AID 588497; Multiplex microsphere protease cleavage assay, flow cytometry; inhibition, % at 10 µM; in the data active = inhibition above about 35%, passing the limit was not always enough; inconclusive = no clear call, values can overlap the other calls; also: plate controls were buffer without enzyme for full effect and enzyme alone for no effect
# MazF activator = activators of E. coli MazEF toxin-antitoxin RNase; FAM/BHQ RNA-DNA oligo cleavage fluorescence, 5 h; activation, % at 20 µM; 0.32% of 350,000 active; AID 504720; in the data active = activation above about 50%
# Target sequence (P0AE70 whole entry, looked up): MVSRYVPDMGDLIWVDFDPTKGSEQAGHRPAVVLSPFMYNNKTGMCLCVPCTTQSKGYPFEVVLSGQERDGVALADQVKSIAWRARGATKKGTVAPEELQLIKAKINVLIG
# PfHsp40 yeast = compounds rescuing yeast from Plasmodium falciparum HSP40 toxicity | growth rescue, % at 12.5 µM | AID 504582 | 0.68% of 340,000 active | S. cerevisiae expressing PfHsp40, growth rescue, ATP luminescence; in the data active = growth rescue above about 28%, passing the limit was not always enough; inconclusive = no clear call, values can overlap the other calls;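 also: yeast W303a lacking pdr1 and pdr3 grown in galactose medium; growth measured after three days at 30 °C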
# BoNT A protease = BoNT A light chain protease inhibition. multiplex microsphere protease substrate cleavage, flow cytometry. inhibition, % at 10 µM. 0.17% of 360,000 active. AID 588499; also: plate controls were buffer without enzyme for full effect and enzyme alone for no effect
# Starred values were filed as active, the others as inactive; ? = inconclusive; / = no result shown. Shown are actives, neighbours in structure and some others; about 4.3% of the full set was active somewhere. Rule as the data show it, unless noted: active = inhibition above about 30%; inconclusive = no clear call, values can overlap the other calls; inactive = below that.
SMILES,Anthrax LF inh2,Bead autofluor,BoNT F protease,MazF activator,PfHsp40 yeast,BoNT A protease
COc1cc(C(c2c(C)[nH][nH]c2=O)c2c(C)[nH][nH]c2=O)ccc1OS(=O)(=O)c1ccccc1,-4,16308*,-5,-3,-2,-1
CCCSc1nc(O)c(C(c2ccc(OC)c(O)c2)c2c(O)nc(SCCC)n(C)c2=O)c(=O)n1C,2,2339,0,38,2,0
COc1ccc2c(CC(=O)Nc3nccs3)coc2c1,-2,4040,-4,-7,0,2
CC(C)(C)NC(=O)c1ccc2c(c1)N(CC(=O)N1CCN(c3ccc(F)cc3)CC1)C(=O)C(C)(C)O2,-2,16213*,4,8,-1,1
NS(=O)(=O)c1ccc(-c2ccc(/C=C3\SC(=S)N(C4CCS(=O)(=O)C4)C3=O)o2)cc1 (stereo not drawn),46*,4298,19,-35,1,65*
CCN(CC)C(=O)C(C)OC(=O)COc1ccc(Cl)cc1C (stereo not drawn),-3,22121*,-2,4,0,-1
COc1cccc(CN2CCN(C(=O)CC(C)C)CC2)c1,-3,2933,0,5,36*,-1
O=S(=O)(c1ccccc1)c1cnc(-c2cccnc2)nc1-c1ccc(Cl)c(Cl)c1,-21,17469*,11,-1,1,9
CCn1c(NCc2ccco2)nc2c1c(=O)n(C)c(=O)n2C,1,21102*,-2,40,1,-1
Cc1ccccc1-c1nc(S(=O)(=O)c2ccccc2)c(N2CCCC2)o1,?,4705,10,4,1,3
Cc1cc(Nc2ccccc2C(=O)O)nc2nc3ccccc3c(=O)n12,-15,16916*,-4,6,0,-1
COc1ccc(OCc2nnc(SCC(N)=O)n2-c2ccccc2OC)cc1,-3,19312*,-4,-3,-1,1
COc1cc(CCC(=O)Nc2ccc(C)c(S(=O)(=O)N(C)C)c2)cc(OC)c1OC,-5,8377,1,-5,0,0
Cc1ccc(-n2c(-c3ccncc3)nnc2-c2ccco2)cc1,1,3557,1,10,0,1
CCC(C)C(=O)Nc1cc(Cl)ccc1C(=O)O (stereo not drawn),-4,4561,8,4,-1,0
COc1cc(/C=N/NC(=O)CSc2n[nH]c(=O)[nH]c2=O)cc(OC)c1O,1,4532,3,-12,0,0
O=C(NC(=S)NNC(=O)c1cccs1)c1ccco1,-1,23561*,-2,-4,-1,-3
CCc1cc(C(=O)NNC(=S)Nc2cc(C)ccc2C)cs1,1,23483*,1,1,1,-1
O=C1N(CN2CCN(c3cccc(Cl)c3)CC2)c2ccccc2C12OCCCO2,-8,21061*,6,1,5,8
COc1cc2c(cc1OC)CN(C(=O)COc1ccccc1[N+](=O)[O-])CC2,9,3519,-16,30,1,-2
Cc1ccc(NC(=O)c2ccc3c(c2)N(CC(=O)N2CCCCC2)C(=O)C(C)(C)O3)cc1,-6,23135*,-2,6,0,-2
O=C(NCc1ccccc1)C1CCCN1C(=O)Nc1ccccc1[N+](=O)[O-] (stereo not drawn),-2,3516,?,6,-1,?
COC(=O)c1c[nH]c2c1-c1cc(C(=O)OCc3ccccc3)n(S(=O)(=O)c3ccc(C)cc3)c1C(=O)C2=O,0,3455,-5,75*,-2,0
Cc1nc(C(F)(F)F)c(C(=O)NC(=O)Nc2ccccc2)s1,-1,16731*,0,2,-1,-1
O=C(/C=C/c1ccccc1Cl)NCCc1ccccc1,0,21242*,-2,-3,6,?
SMILES,Anthrax LF inh2,Bead autofluor,BoNT F protease,MazF activator,PfHsp40 yeast,BoNT A protease
CN1C[C@@H]2[C@@H]3C(=O)N(C)C(=O)[C@@H]3[C@](C)(C1=O)N2C(=O)c1ccc(Cl)cc1,5,3657,-9,2,-1,0
NC(N)=NS(=O)(=O)c1ccc(NC(=S)NC(=O)c2ccc(Br)cc2)cc1,2,3877,0,59*,2,0
C=CCC(CC(O)COCCC)C(=O)NNC(=S)Nc1ccccc1 (stereo not drawn),-4,6365,-3,11,0,0
Nc1nonc1-n1nnc(C(=O)N/N=C/c2ccncc2)c1-c1ccccc1,-2,5215,1,0,0,2
COC(=O)c1ccc2nc(C)c(C)nc2c1,-2,20620*,0,-7,-1,?
CC1CCC(C(=O)NC(C(=O)NCCN2CCC(C)CC2)C(C)C)CC1 (stereo not drawn),/,/,/,4,46*,/

# Screens from PubChem.
